# From PubChem BioAssay AID588689 (Southern Research Specialized Biocontainment Screening …, 2011)
# Hit rate of the full screen: of about 340,000 compounds, about 1,000 (0.29%) were called active. Cut-off read from the data, not from the text of the source: inconclusive = inhibition above about 29% without an active follow-up result; inactive = below that. A selection follows. Potency and affinity values are given separately.
# Biological target: Genome polyprotein (Dengue virus type 2 (strain 16681-PDK53)) (UniProt P29991)
# Sequence (P29991 whole entry, looked up): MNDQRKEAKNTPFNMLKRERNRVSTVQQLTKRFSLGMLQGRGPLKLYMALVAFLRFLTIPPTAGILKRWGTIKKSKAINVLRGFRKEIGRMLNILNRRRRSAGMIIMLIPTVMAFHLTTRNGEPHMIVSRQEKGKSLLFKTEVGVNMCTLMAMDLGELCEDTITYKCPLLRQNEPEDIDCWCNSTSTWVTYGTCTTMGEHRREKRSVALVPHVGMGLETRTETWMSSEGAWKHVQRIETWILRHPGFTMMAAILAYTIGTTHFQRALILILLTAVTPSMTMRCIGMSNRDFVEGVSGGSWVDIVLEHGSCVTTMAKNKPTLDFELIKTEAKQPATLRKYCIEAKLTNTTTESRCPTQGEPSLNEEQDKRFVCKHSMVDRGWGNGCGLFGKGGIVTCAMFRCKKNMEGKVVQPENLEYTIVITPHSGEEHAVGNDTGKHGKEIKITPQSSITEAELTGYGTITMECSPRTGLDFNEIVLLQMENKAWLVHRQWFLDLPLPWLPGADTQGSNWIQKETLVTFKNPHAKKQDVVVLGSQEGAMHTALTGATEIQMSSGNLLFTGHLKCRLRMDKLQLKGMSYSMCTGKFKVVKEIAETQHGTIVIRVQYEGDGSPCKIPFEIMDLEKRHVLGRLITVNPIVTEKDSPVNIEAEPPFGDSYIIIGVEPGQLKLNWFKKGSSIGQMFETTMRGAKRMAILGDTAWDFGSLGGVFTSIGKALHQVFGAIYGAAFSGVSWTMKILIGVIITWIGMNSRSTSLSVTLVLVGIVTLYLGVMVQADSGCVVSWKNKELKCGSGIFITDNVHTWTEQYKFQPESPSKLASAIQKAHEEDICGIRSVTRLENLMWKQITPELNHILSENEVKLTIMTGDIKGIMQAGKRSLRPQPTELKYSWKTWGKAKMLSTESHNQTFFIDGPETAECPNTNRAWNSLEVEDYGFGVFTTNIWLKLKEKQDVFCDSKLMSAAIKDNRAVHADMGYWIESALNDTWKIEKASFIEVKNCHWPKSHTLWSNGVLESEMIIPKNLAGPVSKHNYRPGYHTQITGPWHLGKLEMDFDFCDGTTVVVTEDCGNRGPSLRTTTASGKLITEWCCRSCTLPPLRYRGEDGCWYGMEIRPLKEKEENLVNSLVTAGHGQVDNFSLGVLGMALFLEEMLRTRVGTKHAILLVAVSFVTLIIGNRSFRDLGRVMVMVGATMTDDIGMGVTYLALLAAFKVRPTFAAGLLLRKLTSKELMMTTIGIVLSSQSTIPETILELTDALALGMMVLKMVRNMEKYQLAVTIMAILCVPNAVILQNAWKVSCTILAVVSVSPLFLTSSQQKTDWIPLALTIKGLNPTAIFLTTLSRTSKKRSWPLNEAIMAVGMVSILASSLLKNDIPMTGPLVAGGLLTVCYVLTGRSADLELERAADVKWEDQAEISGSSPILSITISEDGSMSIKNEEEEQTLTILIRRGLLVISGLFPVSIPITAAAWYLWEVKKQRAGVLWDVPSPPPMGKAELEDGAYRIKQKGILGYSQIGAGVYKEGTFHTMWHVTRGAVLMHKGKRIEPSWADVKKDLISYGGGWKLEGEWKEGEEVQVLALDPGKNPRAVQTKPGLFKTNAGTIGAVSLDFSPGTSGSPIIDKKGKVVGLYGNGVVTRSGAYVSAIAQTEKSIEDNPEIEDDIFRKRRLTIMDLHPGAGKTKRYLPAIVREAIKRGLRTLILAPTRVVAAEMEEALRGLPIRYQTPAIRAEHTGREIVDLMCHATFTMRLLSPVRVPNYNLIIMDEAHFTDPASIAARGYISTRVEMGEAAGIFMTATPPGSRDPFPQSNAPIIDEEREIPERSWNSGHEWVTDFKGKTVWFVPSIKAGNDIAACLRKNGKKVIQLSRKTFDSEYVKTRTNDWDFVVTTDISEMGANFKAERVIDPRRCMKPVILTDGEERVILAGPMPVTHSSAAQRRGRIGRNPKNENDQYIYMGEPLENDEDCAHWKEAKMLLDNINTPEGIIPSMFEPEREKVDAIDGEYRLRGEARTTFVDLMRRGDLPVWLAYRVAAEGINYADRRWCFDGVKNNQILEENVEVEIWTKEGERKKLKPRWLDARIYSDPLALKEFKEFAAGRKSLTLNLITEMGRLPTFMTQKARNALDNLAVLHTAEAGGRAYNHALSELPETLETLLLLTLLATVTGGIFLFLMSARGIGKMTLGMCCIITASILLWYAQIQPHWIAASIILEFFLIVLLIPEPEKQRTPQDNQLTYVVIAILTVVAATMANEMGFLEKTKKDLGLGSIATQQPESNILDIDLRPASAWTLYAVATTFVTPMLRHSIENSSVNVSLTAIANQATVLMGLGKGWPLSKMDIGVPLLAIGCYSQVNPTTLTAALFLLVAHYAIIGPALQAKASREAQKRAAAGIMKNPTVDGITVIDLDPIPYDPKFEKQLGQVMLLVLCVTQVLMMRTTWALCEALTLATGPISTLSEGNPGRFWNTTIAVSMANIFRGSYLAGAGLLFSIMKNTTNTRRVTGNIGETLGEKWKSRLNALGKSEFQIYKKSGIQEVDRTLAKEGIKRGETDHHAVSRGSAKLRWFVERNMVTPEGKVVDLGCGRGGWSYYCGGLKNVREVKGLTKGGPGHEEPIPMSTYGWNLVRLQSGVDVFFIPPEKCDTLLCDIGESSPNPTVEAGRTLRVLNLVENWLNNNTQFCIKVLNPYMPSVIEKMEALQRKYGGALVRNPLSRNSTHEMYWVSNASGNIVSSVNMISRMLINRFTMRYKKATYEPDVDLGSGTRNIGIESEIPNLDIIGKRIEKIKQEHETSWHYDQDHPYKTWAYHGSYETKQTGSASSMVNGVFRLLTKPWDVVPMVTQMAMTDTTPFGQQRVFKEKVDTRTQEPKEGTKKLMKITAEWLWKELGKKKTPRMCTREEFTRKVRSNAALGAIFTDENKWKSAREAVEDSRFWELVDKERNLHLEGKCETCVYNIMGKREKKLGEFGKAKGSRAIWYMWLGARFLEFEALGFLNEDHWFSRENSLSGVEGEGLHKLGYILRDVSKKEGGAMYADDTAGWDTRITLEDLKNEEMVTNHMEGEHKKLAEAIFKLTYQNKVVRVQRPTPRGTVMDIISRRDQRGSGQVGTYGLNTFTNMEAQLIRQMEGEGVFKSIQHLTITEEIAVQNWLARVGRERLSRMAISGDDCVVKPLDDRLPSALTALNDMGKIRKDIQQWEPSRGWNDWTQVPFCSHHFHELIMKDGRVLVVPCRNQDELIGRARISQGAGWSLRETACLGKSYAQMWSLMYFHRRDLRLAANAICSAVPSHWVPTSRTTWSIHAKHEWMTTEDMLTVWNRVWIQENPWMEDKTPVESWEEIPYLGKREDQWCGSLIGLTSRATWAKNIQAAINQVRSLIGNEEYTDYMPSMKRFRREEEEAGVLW
# Test: Dengue-2 NS5 methyltransferase inhibitors, primary screen, biochemical, confirmation dose response (AID 588689)
# Conditions: Dengue-2 NS5 methyltransferase capping enzyme assay, at 25 µM, hits give high values
row,Compound,inhibition
1,C=CC[C@@H](CC(=O)N[C@@H](CO)Cc1ccccc1)C(=O)NC[C@@H](OC(=O)[C@@H](CC=C)Cc1ccc(F)cc1)c1ccccc1,-8.18% (inactive)
2,CO/N=C(/C)CCS(=O)(=O)c1ccccc1,-0.73% (inactive)
3,CC(C(=O)Nc1nncs1)N1C(=O)C2C3C=CC(C3)C2C1=O (stereo not given),-5.41% (inactive)
4,CCN(CC(=O)NCc1cccs1)C(=O)CCC(=O)c1ccc(C)cc1,-8.12% (inactive)
5,NC(=O)C1CCN(C(=O)CN(C2CCCCC2)S(=O)(=O)c2ccc(F)cc2)CC1,-9.49% (inactive)
6,CCN(CC)S(=O)(=O)c1ccc2c(c1)N(CC(=O)N1CCC(C(N)=O)CC1)C(=O)CO2,-6.21% (inactive)
7,O=S(=O)(c1ccc2ccccc2c1)N1CCN(S(=O)(=O)c2c(F)cccc2F)CC1,1.65% (inactive)
8,COc1cc(O)c(NC(C)=O)c2nonc12,15% (inactive)
9,CCOc1cc(Cl)c(NC(C)=O)cc1OCC,-5.19% (inactive)
10,CC(C)(C)OC(=O)N1CCN(C(=O)c2[nH]cnc2C(=O)Nc2cccc(Cl)c2)CC1,-10.3% (inactive)
11,O=CN1CCN(C(=S)NC(=O)c2ccc(Cl)cc2)CC1,-3.86% (inactive)
12,CC(C)CN1C(=O)/C(=C/c2cccs2)NC1=S,4.84% (inactive)
13,O=C1NN(c2ccc(F)cc2)C(=O)/C1=C/c1cccs1,8.53% (inactive)
14,COC(=O)C1=C(C)NC(=O)/C1=C\c1cccs1,2.73% (inactive)
15,C=CCN1C(=O)/C(=C\c2cccs2)C(C(=O)OC)=C1C,-4.71% (inactive)
16,COc1ccc(NS(=O)(=O)c2cccc(C(=O)NCC3(N(C)C)CCCCC3)c2)cc1,-10.1% (inactive)
17,COCCNC(=O)c1ccc2c(=O)n(Cc3ccco3)c(SCC(=O)Nc3ccc(OC)cc3OC)nc2c1,-3.55% (inactive)
18,COc1ccccc1N1CCN(S(=O)(=O)c2ccc3nc(-c4ccccc4)[nH]c3c2)CC1,1.09% (inactive)
19,O=c1c2c(nc3cc(-c4cccc(Cl)c4)[nH]n13)CCCC2,1.45% (inactive)
20,O=C(NN=C1CCCC1)C(=O)Nc1cccc(C(F)(F)F)c1,-3.35% (inactive)
21,O=C(O)CSc1c2c(nc3cc(C(=O)Nc4cccc(C(F)(F)F)c4)ccc13)CCC2,2.95% (inactive)
22,O=C(CSc1nc2c(c(=O)[nH]1)CCC2)Nc1cccc(Cl)c1,-8.06% (inactive)
23,Cc1ccc(S(=O)(=O)/N=C(\Nc2cccc(C)c2)Nc2nc(C)cc(C)n2)cc1,-1.83% (inactive)
24,N#Cc1c(Nc2ccccc2)sc(C(=O)C2CC2)c1N,-8.93% (inactive)
25,CCN(CC)CCNC(C(=O)Nc1ccc([N+](=O)[O-])cc1Br)c1ccccc1 (stereo not given),3.24% (inactive)
